Results taken from PubChem BioAssay (EPA / NIEHS).
The source made the active and inactive calls. How the source made its calls: active means hit-call score of the fitted dose curve at least 0.9, where 1 is the maximum; inactive means score below 0.9.

Experiments:
[1] = ATG_DR4_LXR_CIS: Attagene CIS-FACTORIAL HepG2 Assay for human Liver X Receptor (LXR), DR4 submotif (AID 2282929); conditions: HepG2 Attagene DR4 cis-reporter, mRNA transcription; AC50: actives raise or lower the signal unless noted; outcome: actives raise or lower the signal unless noted
Method in brief: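 HepG2 cells transiently transfected with cis-promoter-driven multiplexed reporter units (DR4 element) were dosed for 24 h. Reporter mRNA was quantified by RT-PCR, fluorescent primer extension, HpaI digestion and capillary electrophoresis; bidirectional fitting versus DMSO baseline.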

[2] = biological target: Aryl hydrocarbon receptor (Homo sapiens) (UniProt P35869); test: ATG_Ahr_CIS: Attagene CIS-FACTORIAL HepG2 Assay for human Aryl Hydrocarbon Receptor (Ahr) (AID 2282930); conditions: HepG2 AhR cis-factorial reporter transcription; actives raise or lower the signal
Chain of Aryl hydrocarbon receptor (Homo sapiens) (P35869 whole entry, looked up): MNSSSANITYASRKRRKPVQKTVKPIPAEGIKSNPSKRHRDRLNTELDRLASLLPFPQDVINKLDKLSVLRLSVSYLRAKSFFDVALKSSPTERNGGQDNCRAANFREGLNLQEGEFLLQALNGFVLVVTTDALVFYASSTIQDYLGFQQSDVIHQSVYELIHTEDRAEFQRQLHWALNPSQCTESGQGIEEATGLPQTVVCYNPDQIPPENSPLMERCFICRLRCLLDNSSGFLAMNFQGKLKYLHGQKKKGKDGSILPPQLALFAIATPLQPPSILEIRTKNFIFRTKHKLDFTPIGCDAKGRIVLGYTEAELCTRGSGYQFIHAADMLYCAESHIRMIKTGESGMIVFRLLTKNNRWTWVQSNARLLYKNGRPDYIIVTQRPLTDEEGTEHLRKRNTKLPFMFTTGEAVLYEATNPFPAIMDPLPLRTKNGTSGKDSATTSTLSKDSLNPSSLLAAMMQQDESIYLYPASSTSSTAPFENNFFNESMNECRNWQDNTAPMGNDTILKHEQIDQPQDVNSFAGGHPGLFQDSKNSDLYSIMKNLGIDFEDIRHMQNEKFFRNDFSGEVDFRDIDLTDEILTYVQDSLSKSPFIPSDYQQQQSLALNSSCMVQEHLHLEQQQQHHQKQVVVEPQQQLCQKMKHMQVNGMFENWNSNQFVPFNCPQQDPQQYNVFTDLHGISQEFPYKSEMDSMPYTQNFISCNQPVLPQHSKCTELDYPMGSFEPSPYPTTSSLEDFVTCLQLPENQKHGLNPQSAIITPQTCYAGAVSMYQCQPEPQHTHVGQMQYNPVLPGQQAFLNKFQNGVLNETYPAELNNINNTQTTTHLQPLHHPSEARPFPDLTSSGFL
Method in brief: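 Values derive from bidirectional fitting against DMSO negative control. Underlying signal: cis-element reporter mRNA in transiently transfected HepG2, harvested 24 h post-dose and measured by RT-PCR plus capillary electrophoresis.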

[3] = ATG_AP_1_CIS: Attagene CIS-FACTORIAL HepG2 Assay for human Activator Protein 1 (AP-1) (AID 2282931); conditions: HepG2 Attagene cis-factorial AP-1 reporter mRNA; actives raise or lower the signal
Method in brief: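 HepG2 cells transiently transfected with cis-element-driven multiplex reporter units; 24 h compound exposure. Reporter mRNA quantified by RT-PCR, FAM-labelled fragments resolved by capillary electrophoresis; bidirectional fit versus DMSO baseline.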

[4] = ATG_BRE_CIS: Attagene CIS-FACTORIAL HepG2 Assay for human Bone Morphogenetic Protein (BMP) Response Element (BRE) (AID 2282933); conditions: HepG2 BMP response element reporter, Attagene transcription factor profiling; actives raise or lower the signal
Method in brief: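 Read-out: reporter mRNA induction quantified by RT-PCR and capillary electrophoresis after 24 h chemical exposure of transfected HepG2 cells. Endogenous factor activity on the BMP response element; gain or loss fitted against DMSO baseline.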

[5] = biological target: Retinoic acid receptor alpha (Homo sapiens) (UniProt P10276); test: ATG_DR5_RAR_CIS: Attagene CIS-FACTORIAL HepG2 Assay for human Retinoic Acid Receptor Alpha (RARE), DR5 submotif (AID 2282934); conditions: HepG2 Attagene cis-factorial RARE DR5 reporter, mRNA; actives raise or lower the signal;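 on AC50: reporter responds to endogenous RAR alpha beta and gamma in HepG2 not RARA alone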
Chain of Retinoic acid receptor alpha (Homo sapiens) (P10276 whole entry, looked up): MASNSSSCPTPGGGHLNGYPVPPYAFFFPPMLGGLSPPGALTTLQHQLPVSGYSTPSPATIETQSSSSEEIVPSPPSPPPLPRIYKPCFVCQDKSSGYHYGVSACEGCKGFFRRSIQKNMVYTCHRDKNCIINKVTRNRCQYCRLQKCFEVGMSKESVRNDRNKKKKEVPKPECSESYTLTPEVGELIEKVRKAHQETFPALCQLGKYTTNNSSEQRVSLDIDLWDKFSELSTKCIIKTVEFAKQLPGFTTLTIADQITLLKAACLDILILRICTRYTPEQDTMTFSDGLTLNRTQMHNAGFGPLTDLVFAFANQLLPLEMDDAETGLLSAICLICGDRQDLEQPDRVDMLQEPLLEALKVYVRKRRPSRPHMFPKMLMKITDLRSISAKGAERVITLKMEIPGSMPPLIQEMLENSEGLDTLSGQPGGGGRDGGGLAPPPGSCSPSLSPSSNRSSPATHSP
Method in brief: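 Endpoint fitted in both directions relative to DMSO as negative control. It reflects DR5 cis-element reporter mRNA induction in transiently transfected HepG2 cells, measured 24 h after dosing through RT-PCR and fluorescent capillary electrophoresis.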

[6] = biological target: Transcription factor E2F1 (Homo sapiens) (UniProt Q01094); test: ATG_E2F_CIS: Attagene CIS-FACTORIAL HepG2 Assay for human E2F Transcription Factor 1 (AID 2282935); conditions: HepG2 Attagene cis-reporter, E2F reporter RNA transcripts; actives raise or lower the signal
Chain of Transcription factor E2F1 (Homo sapiens) (Q01094 whole entry, looked up): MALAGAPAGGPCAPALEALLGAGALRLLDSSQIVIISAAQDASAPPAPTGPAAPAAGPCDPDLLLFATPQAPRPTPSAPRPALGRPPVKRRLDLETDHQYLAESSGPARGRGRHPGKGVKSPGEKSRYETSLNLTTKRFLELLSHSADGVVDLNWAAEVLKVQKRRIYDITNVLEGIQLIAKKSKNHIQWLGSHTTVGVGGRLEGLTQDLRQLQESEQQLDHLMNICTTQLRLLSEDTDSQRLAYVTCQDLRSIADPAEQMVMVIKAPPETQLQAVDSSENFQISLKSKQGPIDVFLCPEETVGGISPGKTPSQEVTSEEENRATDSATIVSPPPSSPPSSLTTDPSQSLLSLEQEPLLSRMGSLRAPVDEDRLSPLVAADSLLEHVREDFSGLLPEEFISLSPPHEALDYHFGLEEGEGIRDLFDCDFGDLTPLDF
Method in brief: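 HepG2 cells transiently transfected with multiplexed cis-element reporter units, dosed for 24 h. Reporter mRNA measured by RT-PCR, 6-FAM primer-extension labeling, HpaI digestion and capillary electrophoresis; bidirectional fit versus DMSO baseline.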

[7] = ATG_E_Box_CIS: Attagene CIS-FACTORIAL HepG2 Assay for human Enhancer Box (E-box) (AID 2282936); conditions: HepG2 E-box cis-reporter transcription, actives raise or lower the signal
Method in brief: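 HepG2 cells transiently transfected with multiplexed cis-element reporter units sensing endogenous transcription factor activity; 24 h compound exposure. Reporter mRNA measured by RT-PCR, 6-FAM primer extension, HpaI digestion and capillary electrophoresis; bidirectional fit versus DMSO.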

[8] = ATG_M_61_CIS: Attagene CIS-FACTORIAL HepG2 Assay for M61 Transcription Factor (Internal Marker) (AID 2282937); conditions: HepG2 Attagene CIS-FACTORIAL M61 internal marker reporter; actives raise or lower the signal
Method in brief: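 HepG2 cells transiently transfected with cis-element-driven multiple reporter transcription units, dosed for 24 h. Reporter mRNA measured by RT-PCR, 6-FAM primer-extension labelling, HpaI digestion and capillary electrophoresis; bidirectional fit versus DMSO baseline.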

[9] = ATG_EGR_CIS: Attagene CIS-FACTORIAL HepG2 Assay for human Early Growth Response 1 (EGR1) (AID 2282938); conditions: HepG2 Attagene CIS-FACTORIAL EGR reporter mRNA; actives raise or lower the signal
Method in brief: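 HepG2 cells transiently transfected with cis-promoter-driven multiplexed reporter transcription units; reporter mRNA measured 24 h after compound dosing by RT-PCR, 6-FAM primer extension, HpaI digestion and capillary electrophoresis. Bidirectional fit versus DMSO baseline.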

[10] = ATG_M_19_CIS: Attagene CIS-FACTORIAL HepG2 Assay for M19 Transcription Factor (Internal Marker) (AID 2282939); conditions: HepG2 Attagene CIS-FACTORIAL M19 internal marker reporter; actives raise or lower the signal
Method in brief: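 Readout: fluorescent reporter-transcript fragments by capillary electrophoresis after RT-PCR. Human HepG2 liver cells carried transfected MRTU constructs reporting endogenous transcription-factor activity; exposure 24 h. Gain or loss of signal fitted relative to DMSO.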

[11] = ATG_ERE_CIS: Attagene CIS-FACTORIAL HepG2 Assay for Estrogen Response Element (ERE) (AID 2282940); conditions: HepG2 ERE cis-reporter, Attagene RNA transcript; actives raise or lower the signal
Method in brief: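 Readout: reporter mRNA induction by RT-PCR, FAM-labelled primer extension, HpaI digestion and capillary electrophoresis, 24 h after dosing transfected HepG2 cells. Endogenous transcription factors act on cis-element-regulated reporters. Gain or loss fitted against DMSO.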

[12] = biological target: Hepatocyte nuclear factor 3-beta (Homo sapiens) (UniProt Q9Y261); test: ATG_FoxA2_CIS: Attagene CIS-FACTORIAL HepG2 Assay for human Forkhead box A2 (FOXA2) (AID 2282942); conditions: HepG2 cis-reporter transcription factor activity, 24 h; actives raise or lower the signal
Chain of Hepatocyte nuclear factor 3-beta (Homo sapiens) (Q9Y261 whole entry, looked up): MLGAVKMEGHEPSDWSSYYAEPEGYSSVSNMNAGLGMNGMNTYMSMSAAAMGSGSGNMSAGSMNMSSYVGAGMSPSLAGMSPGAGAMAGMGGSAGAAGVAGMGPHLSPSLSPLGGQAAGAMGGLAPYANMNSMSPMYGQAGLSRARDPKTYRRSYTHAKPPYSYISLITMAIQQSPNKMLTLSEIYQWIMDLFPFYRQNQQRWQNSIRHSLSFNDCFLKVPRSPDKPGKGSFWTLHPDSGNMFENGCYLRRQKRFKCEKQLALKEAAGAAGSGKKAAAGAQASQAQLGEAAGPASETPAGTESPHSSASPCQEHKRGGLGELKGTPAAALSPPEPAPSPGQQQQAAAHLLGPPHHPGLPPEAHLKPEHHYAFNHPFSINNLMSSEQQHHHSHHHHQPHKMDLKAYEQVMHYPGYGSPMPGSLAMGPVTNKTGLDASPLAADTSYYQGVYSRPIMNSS
Method in brief: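 HepG2 cells transiently transfected with multiple cis-regulated reporter transcription units, dosed for 24 h. Reporter mRNA measured by RT-PCR, 6-FAM labelling, HpaI digestion and capillary electrophoresis; bidirectional fitting against DMSO baseline.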

[13] = ATG_FoxO_CIS: Attagene CIS-FACTORIAL HepG2 Assay for human Forkhead box O (FoxO) (AID 2282943); conditions: HepG2 Attagene cis-reporter, FoxO element, mRNA; actives raise or lower the signal
Method in brief: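 Values reflect reporter mRNA induction or loss in HepG2 cells 24 h post-dosing, fitted bidirectionally with DMSO as negative control and baseline. Detection used RT-PCR and fluorescence capillary electrophoresis.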

[14] = ATG_GATA_CIS: Attagene CIS-FACTORIAL HepG2 Assay for human GATA Binding Protein (AID 2282944); conditions: HepG2 GATA cis-element reporter, Attagene multiplex mRNA; actives raise or lower the signal
Method in brief: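 Read-out: fluorescent reporter mRNA fragments resolved by capillary electrophoresis after RT-PCR. Human liver HepG2 cells carried transiently transfected cis-regulated reporter constructs; chemicals incubated 24 h; gain or loss of signal fitted relative to DMSO.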

[15] = ATG_GLI_CIS: Attagene CIS-FACTORIAL HepG2 Assay for human Zinc Finger Protein GLI1 (AID 2282945); conditions: HepG2, Attagene cis-factorial reporter mRNA, GLI element; actives raise or lower the signal
Method in brief: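 HepG2 cells transiently transfected with cis-promoter multiplexed reporter units report endogenous transcription factor activity. After 24 h chemical exposure, reporter mRNA was quantified by RT-PCR, 6-FAM labelling, HpaI digestion and capillary electrophoresis, with bidirectional fitting against DMSO.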

[16] = biological target: Bile acid receptor (Homo sapiens) (UniProt Q96RI1); test: ATG_IR1_CIS: Attagene CIS-FACTORIAL HepG2 Assay for human Nuclear Receptor Subfamily 1 Group H Member 4 (NR1H4), IR1 submotif (AID 2282946); conditions: IR1 reporter transcription, actives raise or lower the signal
Chain of Bile acid receptor (Homo sapiens) (Q96RI1 whole entry, looked up): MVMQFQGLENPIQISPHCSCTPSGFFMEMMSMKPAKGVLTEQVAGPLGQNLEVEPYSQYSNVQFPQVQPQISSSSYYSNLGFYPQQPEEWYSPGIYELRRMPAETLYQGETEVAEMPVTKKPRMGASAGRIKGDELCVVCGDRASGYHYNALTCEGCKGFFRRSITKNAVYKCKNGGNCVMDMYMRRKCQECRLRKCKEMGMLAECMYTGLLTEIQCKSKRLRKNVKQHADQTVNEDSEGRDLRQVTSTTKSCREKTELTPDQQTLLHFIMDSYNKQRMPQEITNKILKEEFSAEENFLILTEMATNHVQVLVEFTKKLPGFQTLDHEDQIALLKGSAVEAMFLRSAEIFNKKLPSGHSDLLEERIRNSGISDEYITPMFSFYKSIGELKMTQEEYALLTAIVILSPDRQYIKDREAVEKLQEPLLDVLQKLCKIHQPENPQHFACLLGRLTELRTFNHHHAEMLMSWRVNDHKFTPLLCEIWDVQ
Method in brief: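 Transient MRTU transfection, HepG2; 24 h dosing; RNA → RT-PCR → 6-FAM primer extension → HpaI digest → capillary electrophoresis fluorescence. Gain/loss of signal fitted relative to DMSO.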

[17] = ATG_GRE_CIS: Attagene CIS-FACTORIAL HepG2 Assay for human Glucocorticoid Response Elements (GRE) (AID 2282947); conditions: HepG2 GRE cis-reporter, Attagene multiplex mRNA; AC50: actives raise or lower the signal unless noted; outcome: actives raise or lower the signal unless noted
Method in brief: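 HepG2 cells transiently transfected with multiple cis-promoter reporter units measure endogenous TF activity; 24 h compound exposure. Reporter mRNA quantified by RT-PCR, FAM labelling, HpaI digestion and capillary electrophoresis; bidirectional fit vs DMSO baseline.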

[18] = ATG_ISRE_CIS: Attagene CIS-FACTORIAL HepG2 Assay for human Interferon Regulatory Factor 1 (IRF1) binding to an Interferon-Stimulated Response Element (ISRE) (AID 2282948); conditions: HepG2 ISRE cis-reporter (Attagene), mRNA transcription readout; actives raise or lower the signal
Method in brief: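 HepG2 cells transiently transfected with multiplexed cis-promoter reporter units; after 24 h compound exposure, reporter mRNA quantified by RT-PCR, FAM labelling, HpaI digestion and capillary electrophoresis. Bidirectional fit versus DMSO baseline.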

[19] = ATG_Ets_CIS: Attagene CIS-FACTORIAL HepG2 Assay for human Erythroblast Transformation Specific (ETS) (AID 2282941); conditions: HepG2 ETS cis-reporter transcription; AC50: actives raise or lower the signal unless noted; outcome: actives raise or lower the signal unless noted
Method in brief: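 HepG2 cells transiently transfected with cis-promoter reporter transcription units were dosed for 24 h; reporter mRNA was measured by RT-PCR, 6-FAM primer extension, HpaI digestion and capillary electrophoresis, with bidirectional fitting against DMSO baseline.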

[20] = ATG_AP_2_CIS: Attagene CIS-FACTORIAL HepG2 Assay for human Activator Protein 2 (AP-2) (AID 2282932); conditions: HepG2 AP-2 cis-reporter, Attagene transcription factor profiling; AC50: actives raise or lower the signal unless noted; outcome: actives raise or lower the signal unless noted
Method in brief: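 HepG2 cells were transiently transfected with multiple cis-promoter reporter transcription units and dosed for 24 h. Reporter mRNA was measured by RT-PCR with capillary electrophoresis fluorescence; bidirectional fits relative to DMSO baseline.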

Measured: AC50

COC(=O)CC(C(C)=O)C(=O)OC (stereo not drawn)
not listed: [19] | [20]
inactive: all other assays above

O=C(O)c1cccc(C(=O)O)n1
not listed: [14] | [15] | [18] | [20]
inactive: all other assays above

O=C(Nc1ccc(Cl)c(Cl)c1)c1cc(Cl)cc(Cl)c1O
active: [1] 28.6 µM | [2] 0.0441 µM | [20] 2.07 µM | [4] 0.695 µM | [5] 1.37 µM | [12] 0.502 µM | [15] 50.6 µM | [16] 52.4 µM | [18] 33.4 µM
not listed: [9]
inactive: all other assays above

Cc1cccc2c1ccc1ccccc12
active: [11] 10.2 µM
not listed: [15] | [20]
inactive: all other assays above

C=CC(F)(F)C(F)(F)C(F)(F)C(F)(F)F
not listed: [9] | [13] | [14] | [18]
inactive: all other assays above

COCC1CCC(CO)CC1 (stereo not drawn)
active: [11] 24.4 µM
not listed: [18] | [20]
inactive: all other assays above

Oc1c(Cl)cc(Cl)cc1Sc1cc(Cl)cc(Cl)c1O
active: [4] 1.9 µM
not listed: [20]
inactive: all other assays above

CCCCc1oc2ccccc2c1C(=O)c1cc(I)c(OCCN(CC)CC)c(I)c1
active: [1] 18.4 µM | [2] 55.1 µM | [3] 20.2 µM | [20] 130 µM | [8] 89.1 µM | [9] 20.3 µM | [10] 97.7 µM | [17] 141 µM
not listed: [5] | [16]
inactive: all other assays above

C=CCOCC(CO)(CO)CO
not listed: [9]
inactive: all other assays above

O=S(=O)(O)c1ccccc1
not listed: [9] | [11] | [13] | [19]
inactive: all other assays above

CCOCCOCC
not listed: [9] | [14] | [15]
inactive: all other assays above

OCC(CO)(CBr)CBr
not listed: [11] | [13] | [19] | [20]
inactive: all other assays above

CCCCCCCCCCCC
not listed: [9] | [11] | [16]
inactive: all other assays above

CCCCCCCC(OC)OC
not listed: [9] | [13]
inactive: all other assays above

O=C1C=CC(=O)N1c1cccc(N2C(=O)C=CC2=O)c1
not listed: [19] | [20]
inactive: all other assays above

CNNCc1ccc(C(=O)NC(C)C)cc1
not listed: [5] | [11] | [16] | [19]
inactive: all other assays above

FC(OC(F)(F)C(F)(F)C(F)(F)F)C(F)(F)F (stereo not drawn)
not listed: [9] | [15] | [19]
inactive: all other assays above

c1ccc2c(c1)CCC2
not listed: [9] | [13] | [15]
inactive: all other assays above

C=CC(=O)OCCC(F)(F)C(F)(F)C(F)(F)C(F)(F)C(F)(F)C(F)(F)F
active: [11] 30.9 µM
not listed: [9]
inactive: all other assays above

O=C(O)C(=O)O
not listed: [11] | [13] | [16] | [20]
inactive: all other assays above
